Bioassay records from PubChem.
Sampled rows, rich in hits. Any-hit rate of the full collection: about 10%.
JMJD2A Tudor: qHTS Assay for Inhibitors of JMJD2A-Tudor Domain. Lysine-specific demethylase 4A (Homo sapiens), O75164. AlphaScreen JMJD2A-Tudor / H3K4me3 peptide binding. Potency, µM (highest dose often 114 µM), without a hit: at the top dose activity change, negative = inhibition, most hits filed as inhibitors. 4.4% of 390,000 active. AID 504339, 2011; further: potency means the concentration at half of the fitted maximal effect; on the % scale 0 is the no-effect control and ±100 the full control effect; nearly all actives have a fitted effect of over 50% in size
CtBP-E1A inh: qHTS Assay for Inhibitors of the CtBP/E1A Interaction. 0.49% of 340,000 active. AID 651724, 2012. activity change, % (concentration not given with the values). CtBP / adenovirus E1A interaction (AlphaScreen). AlphaScreen GST-E1A/His-CtBP binding, 1536-well; stronger effect = lower value; in the data active means activity change below about -65%; inconclusive means mostly about -30% to -63%; further: on the % scale 0 is the no-effect control and ±100 the full control effect
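Steps: dispense buffer (Tris pH 8.0, NaCl 300 mM, TCEP 1 mM, BSA, Tween 20); add 5X protein mix (GST-E1A, His-CtBP, 125 nM each); pin 23 nL compound; 2 h at 37 °C, dark; add 5X beads (50 ug/mL); 1 h; read.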
HP1b chromo inh: HTS for Inhibitors of HP1-beta Chromodomain Interactions with Methylated Histone Tails. Chromobox protein homolog 1 (Homo sapiens), P83916. AlphaScreen HP1-beta / biotin-H3K9me3 peptide binding. Potency, µM (highest dose often 114 µM), inactives show at the top dose activity change, negative = inhibition, usual class: inhibitors. 0.56% of 390,000 active; further: potency means the concentration at half of the fitted maximal effect; nearly all actives have a fitted effect of over 70% in size
Target sequence (P83916 whole entry, looked up): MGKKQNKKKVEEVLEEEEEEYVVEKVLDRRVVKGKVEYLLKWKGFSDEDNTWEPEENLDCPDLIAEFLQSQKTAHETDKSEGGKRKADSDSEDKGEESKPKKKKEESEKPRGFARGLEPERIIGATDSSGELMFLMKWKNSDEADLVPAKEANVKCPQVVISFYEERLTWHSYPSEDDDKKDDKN
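HP1-beta protein (50 nM final) preincubated 30 min at room temperature with biotinylated H3(1-18)K9me3 peptide (50 nM) in PBS pH 7.4, 0.01% Tween-20, then compound added for 30 min. AlphaScreen streptavidin donor/nickel chelate acceptor beads (10 ug/mL final), 30 min dark, luminescence read.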
BAZ2B block: qHTS Assay for Inhibitors of BAZ2B; Bromodomain adjacent to zinc finger domain protein 2B (Homo sapiens), Q9UIF8; AID 504333, 2011; 4.4% of 360,000 active; Potency, µM (titrated, usually from 114 µM), inactives show at the highest dose activity change, negative = inhibition, hits mostly inhibitors; AlphaScreen BAZ2B-H3K14Ac peptide displacement; further: potency means the concentration at half of the fitted maximal effect; on the % scale 0 is the no-effect control and ±100 the full control effect; nearly all actives have a fitted effect of over 60% in size
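AlphaScreen displacement: compounds (up to 110uM) incubated 30 min at room temperature with a preformed 50 nM BAZ2B/50 nM biotinylated H3K14Ac peptide complex in PBS pH 7.4 with Tween-20. Donor and acceptor beads at 10 ug/mL final added, 20 min light-protected before reading.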
G9a inh: qHTS Assay for Inhibitors of Histone Lysine Methyltransferase G9a. Potency, µM (series often up to 102 µM), inactives show at the top dose activity, negative = inhibition, hits mostly inhibitors. AID 504332, 2011. G9a H3K9 monomethylation, AlphaScreen, 2 h. 8.8% of 350,000 active; further: potency means the concentration at half of the fitted maximal effect; on the % scale 0 is the no-effect control and ±100 the full control effect; nearly all actives have a fitted effect of over 75% in size
Target sequence (Q96KQ7 913-1193 limits assumed): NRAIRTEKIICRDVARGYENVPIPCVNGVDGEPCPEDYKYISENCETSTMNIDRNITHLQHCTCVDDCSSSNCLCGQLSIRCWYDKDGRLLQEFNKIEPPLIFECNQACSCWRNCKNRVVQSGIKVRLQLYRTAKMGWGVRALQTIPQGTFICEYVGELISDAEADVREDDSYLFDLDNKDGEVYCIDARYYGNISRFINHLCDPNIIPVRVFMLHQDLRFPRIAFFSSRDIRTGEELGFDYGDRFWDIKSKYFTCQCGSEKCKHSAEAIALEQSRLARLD
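G9a (20 nM) preincubated 15 min RT with compounds, then 500 nM biotinylated H3K9 peptide and 20 uM SAM added; 2 h RT reaction. Monomethyl-H3K9 product detected by AlphaScreen with anti-H3K9me1 antibody, streptavidin donor and anti-rabbit IgG acceptor beads.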
Six1-Eya2 blk: qHTS Assay for Inhibitors of the Six1/Eya2 Interaction. Homeobox protein SIX1 (Homo sapiens) + Protein phosphatase EYA2 (Homo sapiens), …. AlphaScreen GST-Six1/His-Eya2 binding, biochemical; stronger effect = lower value. activity change, % (test concentration not listed). 0.56% of 360,000 active; in the data active means activity change below about -65%; inconclusive means mostly about -30% to -63%; further: on the % scale 0 is the no-effect control and ±100 the full control effect
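Homogeneous AlphaScreen proximity assay pairing GST-Six1 with His-tagged Eya2 (added as 5X mix: 250 nM and 500 nM) in 50 mM Tris pH 8.0, 300 mM NaCl, 1 mM TCEP. Glutathione donor and nickel acceptor beads; 1 h, 37 °C, dark.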
* = called active by the depositor; u = inconclusive; x = no result given; ! = a repeat was not active; [ ] = remark or other dose. Unless noted, the call rests on the fitted dose curve; in most records, active means well fitted inhibition curve with a large enough effect; inconclusive means small, poorly fitted or top-dose-only effect; inactive means no such curve, though single readings can be large or run the other way.

SMILES | JMJD2A Tudor | CtBP-E1A inh | HP1b chromo inh | BAZ2B block | G9a inh | Six1-Eya2 blk
COc1ccc2c(c1)NC(c1ccc(Cl)cc1)=NC(c1cccs1)=N2 | 14µM* | x | u | -28% | u | x
O=C(Nc1nnc(C(F)(F)F)s1)c1ccc(Br)s1 | -36% | -16 | 7% | -13% | 50µM* | 6
Cc1cc(S(=O)(=O)NCC(c2ccc(F)cc2)N2CCN(C)CC2)ccc1F (centres undefined) | -17% | -2 | -10% | 10% | u | 6
O=C(NCCc1ccc(Cl)cc1)c1ccc(CSCc2cccc(Cl)c2)o1 | 26% | x | 70% | 36% | 8%[59 µM] | x
Cc1ccc2nc3sc(C(=O)Nc4c(C)[nH]c(=O)[nH]c4=O)c(N)c3cc2c1 | -19% | -6 | 22% | -30% | 10µM* | -9
CCC1CCCCN1C(=O)CSc1nc2ncccc2[nH]1 (centres undefined) | 50µM* | x | u | -27% | x | -1
CN(C)c1ccc(NC(N)=S)cc1 | -32% | -3 | -1% | u | 10µM* | -6
CC(C)(C)C1CCC(=NNC(=S)Nc2cccnc2)CC1 (centres undefined) | u | -1 | 18% | u | 10µM* | -6
Oc1ccc(Cl)c(CN2CCN(c3ncc(Cc4ccccc4)cn3)CC2)c1 | x | 3 | x | x | x | -15
COc1ccc(NC(=O)c2ncoc2-c2ccco2)cc1Cl | -13% | x | 24% | 1% | 52%[59 µM] | x
N[C@@H](CO)c1cn([C@@H](Cc2cc3ccccc3[nH]2)C(=O)N2CCNCC2)nn1 | 79µM* | -11 | 27% | 50µM* | -6%[12.7 µM] | -25
O=C(Nc1ccc(Cl)cc1F)c1cnc2sc(N3CCOCC3)nn2c1=O | 9% | x | 46% | 6% | 8%[59 µM] | x
CN(C)C(=O)COc1ccc(Br)cc1 | -21% | 18 | 7% | 7% | -8%[59 µM] | -1
CCN(C(=O)CSc1nnc(-c2ccc(C)cc2)n1N)c1c(N)n(Cc2ccccc2)c(=O)[nH]c1=O | -19% | 14 | 24% | 11% | u | -9
C[N+]1(CCCCC[N+]2(C)CCCC2)CCCC1 | x | x | x | x | 12% | x
CC(C)NCC(O)COc1cccc2ccccc12 (centres undefined) | -13% | -1 | 41% | 0% | 3.2µM*! | -4
CC1CCCN(c2nc3ccccc3nc2C(C#N)S(=O)(=O)c2ccccc2)C1 (centres undefined) | -17% | 3 | 36% | u | u | -1
COc1ccc(/C=N/NC(=O)CNC(=O)c2cccs2)cc1 | -8% | -20 | 27% | 6% | 19%[59 µM] | 3
O=C(C1=C(O)C(=O)N(Cc2ccccc2)C1c1ccncc1)c1ccco1 (centres undefined) | u | -1 | 16% | 3% | 40µM* | 13
COc1ccc(C(c2nnnn2CC2CCCO2)N2CCN(c3ccc(F)cc3)CC2)cc1 (centres undefined) | -3%[11.4 µM] | -4 | 40% | 56µM* | -48%[12.7 µM] | -11
Cc1cc(C)c(S(=O)(=O)Nc2cc(SCC(=O)O)c(O)c3ccccc23)cc1C | 22µM* | -20 | -95% | 40µM* | 2.2µM* | -17
Cc1c2c(=O)n(-c3nc4ccccc4s3)nc-2cc(O)n1Cc1ccccc1 | -27% | x | 18% | 40µM* | x | -3
O=[N+]([O-])c1cnc(N2CCCCC2)c([N+](=O)[O-])c1 | -19%[57.1 µM] | 1 | u | u | 10µM* | 2
FC(F)Oc1ccc(NC(=S)Nn2cnnc2)cc1 | u | 1 | -27% | -9% | 6.3µM* | 2
COc1cccc(CNC(=O)c2oc3ccc4c(c3c2C)C(=O)CC(C)(C)O4)c1OC | -18% | x | 30% | -17% | -24%[59 µM] | x
SMILES | JMJD2A Tudor | CtBP-E1A inh | HP1b chromo inh | BAZ2B block | G9a inh | Six1-Eya2 blk
COc1ccc(N2C3=C(CC4=C2CC(C)(C)CC4=O)C(=O)CC(C)(C)C3)cc1 | u | 8 | -5% | 0% | u | -4
COc1ccc2c(c1)CCc1c(C(=O)NCc3cccnc3)noc1-2 | -1% | -19 | 23% | 15% | 40µM* | 1
COc1cc(C(CCN2CCOCC2)c2c(OC)cc(OC)c3c2OC(=O)CC3c2ccc(N(C)C)cc2)cc(OC)c1OC (centres undefined) | 28µM* | u | u | 14µM* | -9%[12.7 µM] | u
CCOC(=O)C1=C(C)NC(=O)CC1c1cc2c(cc1[N+](=O)[O-])OCO2 (centres undefined) | -31% | -1 | 23% | x | 22µM* | 1
Cc1ccc(CNC(=O)CCC2CCCN(Cc3ccc4cccc(F)c4n3)C2)o1 (centres undefined) | -32% | 0 | -18% | -14% | -25% | 2
Cc1cc(NS(=O)(=O)c2ccc(Nc3nc(-c4ccc(C)c(C)c4)cs3)cc2)no1 | 56µM* | -5 | -37% | u | u | -11
NN=C1c2cc(S(=O)(=O)NCCO)ccc2-c2ccc(S(=O)(=O)NCCO)cc21 | -11% | x | 36% | x | x | x
CCn1cnc2cc(NCc3ccc(Cl)cc3)ccc21 | u | -11 | -22% | u | 50µM* | -1
Cc1ccc(N2CCN(/N=C/c3cccnc3)CC2)cc1 | u | -29 | -12% | u | u | 2
COc1ccc2ncc3c(-c4ccc(C)c(C)c4)nn(CC(=O)NC4CCCCC4)c3c2c1 | -18% | x | 10% | -2% | 3%[59 µM] | x
COc1ccc(C(=O)C[C@@H]2OC3CCCCC3N2S(=O)(=O)c2ccc(C)cc2)cc1OC (some centres undefined) | x | -2 | x | x | x | -6
Cc1c(CC(=O)NCCc2ccccc2F)c(=O)oc2c(C)c3occ(C(C)(C)C)c3cc12 | -8% | x | 30% | -2% | 5%[59 µM] | x
NS(=O)(=O)c1ccc(N=Nc2c[nH]c(=O)c(O)c2)cc1 | 7.1µM* | u | 50µM* | 7.9µM* | 11µM* | u
CCOc1ccc(C(c2c(O)nc(SC)[nH]c2=O)c2c(O)nc(SC)[nH]c2=O)cc1 | -21% | x | 32% | x | x | 2
